For 40 compounds, Potency results are on record in PubChem BioAssay (NCATS).

Structures are written as SMILES. Records with an inconclusive call do not appear. Entries that show only a call come without a potency. Activity calls are given as the source filed them. Calls follow the shape of the dose curve; as a rule, active = well fitted inhibition curve with a large enough effect; inconclusive = small, poorly fitted or top-dose-only effect; inactive = flat fitted curve, though single readings scatter.
Potency is read from the fitted curve at half-maximal effect.

This test concerns CP203. The test can be described thus: qHTS profiling for inhibitors of Plasmodium falciparum proliferation (AID 504749). Also: nearly all actives have a fitted effect of over 60% in size. The settings on record: P. falciparum in erythrocytes, SYBR Green DNA, 72 h; series mostly up to 28.7 µM. The text has this:
NIH National Institute of Allergy and Infectious Diseases [NIAID] NIH Chemical Genomics Center [NCGC] MLPCN Grant: None Assay Provider: Xinzhuan Su, NIAID NCGC Assay Overview: Plasmodium falciparum is a virulent malarial parasite that kills 1-2 million people worldwide each year. Transmitted by mosquitoes, the sporozoite form of the parasite enters the blood stream to infect hepatocytes, where they become merozoites that infect red blood cells (erythrocytes). Within erythrocytes, merozoites begin a […] cycle of growth and division, after which the parasite is released to infect new red blood cells. Gametocytes, which form within erythrocytes as well, circulate in the bloodstream and are ingested by the mosquito, thereby completing the life cycle. To profile malarial isolates for differential chemical responses and to identify inhibitors of malarial growth, an assay that measures P. falciparum growth and replication within erythrocytes was employed. This assay uses a DNA binding fluorescent dye (SYBR Green) to detect parasite DNA following cell lysis. Because mature erythrocytes lack DNA, only Plasmodium-derived DNA is detected.
NCGC Assay Protocol Summary: The SYBR Green viability assay was adapted from a method described previously (Plouffe et al., 2008). For screening 3 ul culture medium was dispensed into 1536 well black clear bottom plates (Aurora Biotechnologies) using a Multidrop Combi (Thermo Fisher Scientific Inc.), 23 nL compounds in DMSO were added by a pin tool (Kalypsys), and 5 ul of erythrocytes infected with P. falciparum (0.3% parasitemia, 2.5% hematocrit final concentration) were added. The plates were incubated at 37 C in a humidified incubator in 5% CO2 for 72 h, and 2 ul lysis buffer (20 mM Tris HCl, 10 mM EDTA, 0.16% saponin, 1.6% triton X, 10X SYBR Green I supplied as 10,000X […] by Invitrogen) was added to each well. The plates were mixed for 25 sec with gentle shaking and incubated overnight at room temperature in the dark. The following morning, fluorescence intensity at 485(14) nm excitation and 535(25) nm emission wavelengths was measured on an EnVision (Perkin Elmer) plate reader. Plate reads were normalized relative to the control inhibitor (0.29 uM artemisinin) and vehicle (DMSO) wells present on each plate and then corrected by an algorithm using vehicle-only control plates at the beginning and end of the compound plate stack.
As for `CC1OC1P(=O)(O)O` (stereo not given), the Potency entry was “inactive”.
For the compound `CCCCCC[C@@H](O)C/C=C\CCCCCCCC(=O)O`, the Potency entry was “inactive”.
To `CCOc1ccc2nc(S(N)(=O)=O)sc2c1` belongs “inactive”; to `c1ccc2sc(SSc3nc4ccccc4s3)nc2c1`, “inactive”.
To `O=C(O)c1cc(O)c(O)c(O)c1` belongs “inactive”.
To `c1ccc2sc(SN3CCOCC3)nc2c1` belongs “inactive”; to `CN(C)c1ccc(C(=C2C=CC(=[N+](C)C)C=C2)c2ccccc2)cc1`, 10.7 µM (active); to `O=C(O)COc1ccc(C(=O)c2cccs2)c(Cl)c1Cl`, “inactive”.
For `O=C(O)Cc1ccc(-c2ccccc2)cc1`, the Potency result was “inactive”.
To `Clc1ccccc1-c1nc(-c2ccncc2)no1` belongs “inactive”; to `COc1cc(/C=C/C(=O)N2CCN(CC(=O)N3CCCC3)CC2)cc(OC)c1OC`, “inactive”.
To `CC(N)C(=O)OC(C)(C)Cc1ccc(Cl)cc1` (stereo not given) belongs 12 µM (active); to `CCCCCCCCCCCC(=O)[O][Sn]([CH2]CCC)([CH2]CCC)[O]C(=O)CCCCCCCCCCC`, “inactive”.
On to `Cc1cc(O)c2ccccc2c1O`, for which the Potency result is “inactive”.
As for `[O-][n+]1ccccc1SSc1cccc[n+]1[O-]`, the figure is 1.35 µM (active); as for `CC(=O)[C@]1(O)Cc2c(O)c3c(c(O)c2[C@@H](O[C@H]2C[C@H](N)[C@H](O)[C@H](C)O2)C1)C(=O)c1c(O)cccc1C3=O`, 9.53 µM (active); as for `O=C(O)[C@H](CC(=O)N1C[C@H]2CCCC[C@H]2C1)Cc1ccccc1`, “inactive”.
Regarding `CCCCCCCCCCCCCCCCCC(=O)O`, the Potency entry was “inactive”.
Turning to `Nc1c(CC(=O)O)cccc1C(=O)c1ccc(Br)cc1`, the Potency result was “inactive”.
To `CN1CCN(c2cc3c(nn2)Oc2ccccc2N3C)CC1` belongs “inactive”.
To `COc1cc(CNC(=O)CCCC/C=C/C(C)C)ccc1O` belongs “inactive”.
To `O=C1CN(/N=C/c2ccc(-c3ccc([N+](=O)[O-])cc3)o2)C(=O)N1` belongs “inactive”.
For the compound `CCOC(=O)c1ccccc1O`, the Potency entry was “inactive”.
As for `Nc1cc(-c2ccncc2)c[nH]c1=O`, the entry is “inactive”; as for `Cc1ccc(C(=O)c2ccc(CC(=O)O)n2C)cc1`, “inactive”; as for `CCCCCCCCCCCCCCCC(=O)OC(C)C`, “inactive”.
As for `Cc1ccc(O)c(-n2nc3ccccc3n2)c1`, the entry is “inactive”; as for `O=C(/C=C/c1ccccc1)NCCO`, “inactive”.
As for `CCCSc1ccc2nc(NC(=O)OC)[nH]c2c1`, the entry is “inactive”.
Take `O=C(O)c1ccccc1Nc1cccc(C(F)(F)F)c1`: the Potency result is “inactive”.
As for `C[S+](CC[C@H](N)C(=O)O)C[C@H]1O[C@@H](n2cnc3c(N)ncnc32)[C@H](O)[C@@H]1O` (stereo not given in full), the entry is “inactive”; as for `CC1(C)[C@@H](O)CC[C@]2(C)[C@H]3C(=O)C=C4[C@@H]5C[C@@](C)(C(=O)O)CC[C@]5(C)CC[C@@]4(C)[C@]3(C)CC[C@@H]12`, “inactive”.
As for `O=C(CCN1CCN(CCO)CC1)N1c2ccccc2Sc2ccc(C(F)(F)F)cc21`, the entry is “inactive”; as for `Cc1nc2ccccc2n1Cc1ccc(Cl)cc1`, “inactive”; as for `CCCOC(=O)c1ccc(O)cc1`, “inactive”.
In the case of `CC(C(=O)O)c1ccc2c(c1)[nH]c1ccc(Cl)cc12` (stereo not given), the Potency result is “inactive”.
As for `C=CC(N)CCC(=O)O` (stereo not given), the entry is “inactive”; as for `COc1ccc(/C=C/C(=O)Nc2ccccc2C(=O)O)cc1OC`, “inactive”.
As for `Cc1[nH]cnc1CN1CCc2c(c3ccccc3n2C)C1=O`, the entry is “inactive”; as for `C=CCN1C(=O)C(CC(C)C)NC1=S` (stereo not given), “inactive”.
